In PubChem BioAssay (NCI):
Compounds without any hit were thinned out: in the full panel of roughly 79,000, 15% have a hit. A number with no mark means an inactive call. Activity calls are given as the source filed them. No stated cut-off is given here; in the data, active means growth inhibition above about 70%; inactive means the rest.

Legend:
[1] = NCI Yeast Anticancer Drug Screen. Data for the rad50 strain (AID 155);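 further: 0% = growth of vehicle-only cultures of the same strain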; details: S. cerevisiae rad50 strain growth inhibition, stronger effect = higher value
Method in brief: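 Cells are treated with compound, grown, and their growth is then scored against vehicle-only cultures of the same repair-deficient yeast strain.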

[2] = NCI Yeast Anticancer Drug Screen. Data for the mec2-1 strain (AID 157); details: S. cerevisiae mec2-1 strain, stronger effect = higher value
Method in brief: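 mec2-1 yeast strain, carrying an alteration in DNA damage repair or cell cycle control, was exposed to compounds; growth inhibition was measured relative to vehicle-treated controls.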

[3] = NCI Yeast Anticancer Drug Screen. Data for the bub3 strain (AID 167); details: S. cerevisiae bub3 mutant strain, stronger effect = higher value
Method in brief: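 Part of a panel of yeast mutants defective in DNA damage repair or cell cycle regulation. Each strain is grown with compound, and inhibition is calculated relative to solvent-treated cultures.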

[4] = NCI Yeast Anticancer Drug Screen. Data for the mlh1 rad18 strain (AID 175); details: S. cerevisiae mlh1 rad18 strain growth inhibition, stronger effect = higher value
Method in brief: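 Growth inhibition of the yeast strain was measured after compound exposure and expressed relative to vehicle-treated controls. The strain carries defined defects in DNA damage repair.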

[5] = NCI Yeast Anticancer Drug Screen. Data for the sgs1 mgt1 strain (AID 161);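 further: 0% = growth of cultures given vehicle only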; details: S. cerevisiae sgs1 mgt1 strain, stronger effect = higher value
Method in brief: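 Percent growth inhibition was derived by comparing compound-exposed mutant yeast with vehicle-exposed cultures. The strain carries alterations in DNA damage repair.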

[6] = NCI Yeast Anticancer Drug Screen. Data for the cln2 rad14 strain (AID 165);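 further: 0% = growth equal to vehicle treated cultures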; details: S. cerevisiae cln2 rad14 strain, stronger effect = higher value
Method in brief: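 Yeast carrying cln2 and rad14 alterations (cell cycle control and DNA damage repair) were exposed to compounds. Growth inhibition was measured against vehicle-treated controls.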

[7] = at 5.0 µM (retest, dose inferred, filed as 0.5)
[8] = at 50.0 µM (retest, dose inferred, filed as 5.0)

SMILES | growth inhibition [1, 7] | growth inhibition [1, 8] | growth inhibition ([1]; at 50.0 µM) | growth inhibition [2, 7] | growth inhibition [2, 8] | growth inhibition ([2]; at 50.0 µM) | growth inhibition [3, 7] | growth inhibition [3, 8] | growth inhibition ([3]; at 50.0 µM) | growth inhibition [4, 7] | growth inhibition [4, 8] | growth inhibition ([4]; at 50.0 µM) | growth inhibition [5, 7] | growth inhibition [5, 8] | growth inhibition ([5]; at 50.0 µM) | growth inhibition [6, 7] | growth inhibition [6, 8] | growth inhibition ([6]; at 50.0 µM)
COc1cc(/C=C(\C)[N+](=O)[O-])cc(Br)c1O | 0% | 61% | 86.7% (active) | 1% | 82% (active) | 90.8% (active) | -3% | 54% | 93% (active) | 2% | 81% (active) | 98.7% (active) |  |  |  |  |  | 
NNc1ccccc1 | 13% | 97% (active) | 98.6% (active) | 1% | 95% (active) | 97.3% (active) |  |  |  | 15% | 98% (active) | 98.6% (active) | 3% | 98% (active) | 98.8% (active) | 0% | 96% (active) | 96.8% (active)
NC(=S)C1=C(N)Oc2c(c(=O)oc3ccccc23)C1c1ccc(Br)cc1 (stereo not given) | -7% | 66% | 20.1% | 10% | 73% (active) | 53.7% |  |  |  | -2% | 91% (active) | 62.5% | 10% | 76% (active) | 57.9% | 16% | 85% (active) | 21.4%
COc1c[c]([Hg][O]C(C)=O)c(OC)c(NC(=O)CC(C)=O)[c]1[Hg][O]C(C)=O | 97% (active) | 95% (active) | 89.7% (active) | 99% (active) | 96% (active) | 92.5% (active) | 99% (active) | 96% (active) | 90.8% (active) | 95% (active) | 95% (active) | 88.6% (active) | 100% (active) | 93% (active) | 92.5% (active) |  |  | 
CC1CCC2(OC1)OC1C(O)C3C4CCC5CC(OC6OC(CO)C(OC7OC(CO)C(O)C(OC8OCC(O)C(O)C8O)C7OC7OC(CO)C(O)C(OC8OC(CO)C(O)C(O)C8O)C7O)C(O)C6O)C(O)CC5(C)C4CCC3(C)C1C2C (stereo not given) | 95% (active) | 99% (active) | 93.2% (active) | 97% (active) | 99% (active) | 94% (active) | 97% (active) | 99% (active) | 93.2% (active) | 96% (active) | 98% (active) | 88% (active) |  |  |  | 72% (active) | 99% (active) | 92.3% (active)
COC(=O)C1ON(c2ccccc2)C2c3ccccc3-c3ccccc3C12 (stereo not given) | 31% | 63% | 58.2% | 27% | 62% | 18.9% | 33% | 86% (active) | 67.2% | 42% | 68% | 75% (active) | 45% | 76% (active) | 61.3% |  |  | 
O=C([CH-]C(=O)c1ccccc1)c1ccccc1.O=C([CH-]C(=O)c1ccccc1)c1ccccc1.[La+3].[OH-].[OH3+] | 24% | 24% | 92% (active) | 23% | 23% | 93.5% (active) | 37% | 37% | 91.2% (active) | 25% | 25% | 88.2% (active) | 27% | 27% | 93.7% (active) |  |  | 
Nc1ccc(Br)cc1C(=O)c1ccccc1 | 12% | 95% (active) | 99% (active) | 11% | 97% (active) | 99% (active) | 6% | 96% (active) | 94% (active) | 14% | 95% (active) | 99.2% (active) |  |  |  | 12% | 95% (active) | 92.5% (active)
[N-]=[N+]=NS(=O)(=O)c1ccccc1S(=O)(=O)N=[N+]=[N-] | 13% | 99% (active) | 99.2% (active) | 8% | 100% (active) | 92.6% (active) | -2% | 97% (active) | 49.1% | 18% | 99% (active) | 99.6% (active) | 9% | 99% (active) | 99.8% (active) |  |  | 
COc1cc(OC)c(/C=C(\C)[N+](=O)[O-])cc1Br | 1% | 1% | 96.5% (active) | 3% | 3% | 84.9% (active) |  |  |  | 2% | 1% | 98.7% (active) | 2% | -16% | 88% (active) | 3% | 0% | 66.2%
N#Cc1cc([N+](=O)[O-])c(Cl)c([N+](=O)[O-])c1Cl | 50% | 98% (active) | 92.6% (active) | 61% | 99% (active) | 93.2% (active) | 99% (active) | 96% (active) |  | 41% | 99% (active) | 92.1% (active) | 100% (active) | 98% (active) |  | 70% (active) | 97% (active) | 
O=C([CH-]C(=O)c1ccccc1)c1ccccc1.O=C([CH-]C(=O)c1ccccc1)c1ccccc1.O=C([CH-]C(=O)c1ccccc1)c1ccccc1.[Nd+3].[OH3+] | 49% | 99% (active) | 91.8% (active) | 43% | 100% (active) | 93.8% (active) | 61% | 99% (active) | 92.5% (active) | 60% | 100% (active) | 91.2% (active) | 55% | 100% (active) | 93.8% (active) |  |  | 
CC[C@@H]1C(=O)OC[C@@H]1Cc1cncn1C | -3% | -8% | -4.1% | 18% | -4% | -35.8% | -11% | -4% | -19.1% | -7% | -1% | -9.2% |  |  |  | -27% | -90% | 26%
COC1=C(Cl)C(=O)c2ccccc2C1=O | 8% | 98% (active) | 99.2% (active) | 15% | 99% (active) | 99.5% (active) | 30% | 98% (active) | 99.2% (active) | 7% | 99% (active) | 99.4% (active) | 6% | 99% (active) | 99.6% (active) | -2% | 98% (active) | 99.1% (active)
CC[CH2][Pb]([CH2]CC)([CH2]CC)[NH]S(=O)(=O)c1ccc(C)cc1 | 99% (active) | 99% (active) | 99.5% (active) | 99% (active) | 100% (active) | 99.7% (active) | 100% (active) | 100% (active) | 99.5% (active) | 99% (active) | 100% (active) | 99.5% (active) | 99% (active) | 99% (active) | 99.6% (active) |  |  | 
O=C([CH-]C(=O)c1ccccc1)c1ccccc1.O=C([CH-]C(=O)c1ccccc1)c1ccccc1.O=C([CH-]C(=O)c1ccccc1)c1ccccc1.[OH3+].[Y+3] | 46% | 99% (active) | 91.6% (active) | 42% | 100% (active) | 93.5% (active) | 63% | 84% (active) | 92.5% (active) | 56% | 100% (active) | 91.5% (active) | 53% | 100% (active) | 94.1% (active) |  |  | 
CC(=O)[O-].CC(=O)[O-].O=C([CH-]C(=O)c1ccccc1)c1ccccc1.[Nd+3].[OH3+] | 33% | 33% | 91.6% (active) | 27% | 27% | 91.9% (active) | 27% | 27% | 91% (active) | 24% | 24% | 88.8% (active) | 30% | 30% | 93% (active) |  |  | 
COc1ccc(CC2C(=O)NC(C)C(=O)N(C)C3C(=O)N(C)C(Cc4ccc(O)c(c4)Oc4ccc(cc4)C3O)C(=O)NC(C)C(=O)NC(C)C(=O)N2C)cc1 (stereo not given) (tested in a mixture with another compound) | 31% | 99% (active) | 83.2% (active) | 28% | 100% (active) | 78% (active) | 34% | 99% (active) | 83.3% (active) | 32% | 98% (active) | 69.3% |  |  |  | 41% | 98% (active) | 78.5% (active)
CN1CCOC12CCC1(C)C(CCC3C4CCC(O)C4(C)CCC31)C2 (stereo not given) | -11% | -5% | 77.5% (active) | -14% | -8% | 5.8% | -22% | -9% | 4.75% | -12% | -12% | 71.8% (active) | -7% | 9% | 58% |  |  | 
CC(=O)[O-].O=C([CH-]C(=O)c1ccccc1)c1ccccc1.O=C([CH-]C(=O)c1ccccc1)c1ccccc1.[Dy+3] | 44% | 99% (active) | 91.5% (active) | 35% | 99% (active) | 93.2% (active) | 57% | 96% (active) | 92.1% (active) | 50% | 98% (active) | 91.3% (active) | 44% | 100% (active) | 93.4% (active) |  |  | 
COC1CC2C=C(C)/C=C/C=C/C(=O)NC(c3ccccc3)C/C=C/CCC(O)CC(=O)C2=C1O (stereo not given) | 97% (active) | 99% (active) | 91.5% (active) |  |  |  | 99% (active) | 99% (active) | 88.7% (active) | 98% (active) | 99% (active) | 91.7% (active) | 99% (active) | 99% (active) | 92.5% (active) | 98% (active) | 99% (active) | 91.3% (active)
